In the library only some 8.8% were active in any assay of this set; here they are far more common.
LMNA splice mod = changes lamin A minigene splicing in HeLa cells; hit rate 0.01% among 200,000; HeLa LMNA splicing GFP/RFP minigene ratio, 48 h; AID 1487; Potency, µM (doses to about 46.1 µM), usual class: inhibitors; active means well fitted inhibition curve with a large enough effect in the signal ratio, with a control signal flat, not every such curve was filed as active; inconclusive means small, poorly fitted or top-dose-only effect, or effect the other way, or a change in a side signal; the % refers to the signal ratio
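S3 HeLa stable clones carrying a lamin A-EGFP splicing minigene plus DsRed2 were seeded at 600 cells/well in Opti-MEM with 2% FBS, pin-dosed and incubated 48 h at 37°C. Acumen cytometry (488 nm) gave the GFP/RFP total-intensity ratio.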
HPGD inh = HPGD (human) dehydrogenase inhibition; P15428; purified HPGD, NADH fluorescence kinetic, PGE2 substrate; Potency, µM, most hits filed as inhibitors; hit rate 4.3% among 150,000; AID 894; active means well fitted inhibition curve with a large enough effect, not every such curve was filed as active; inconclusive means small, poorly fitted or top-dose-only effect, or another doubt; inactive means no such curve, though single readings can be large or run the other way
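NADH formation kinetics: reaction with 30 uM PGE2 and 1 mM NAD+ (final), 20 nM enzyme, Tris-HCl pH 8 with Tween 20, after 15 min compound preincubation at room temperature. Fluorescence change, last versus first of five reads.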
HTT aggregate = inhibitors of mutant huntingtin aggregate formation in PC12 cells. Potency, µM (series often up to 46.1 µM), usual class: inhibitors. PC12 HttQ103-GFP aggregates, Acumen cytometry, 40 h. hit rate 1.1% among 220,000; further: nearly all actives have a fitted effect of over 60% in size
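Ecdysone-promoter PC12 model expressing HTT exon 1 Q103 fused to GFP, induced by tebufenozide at 100 nM final. Compounds titrated; aggregates sized 1–25 µm scored on a 488 nm laser cytometer.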
HTT ATP protect = protects HTT-Q103 PC12 cells, measured by ATP; Potency, µM (series often up to 56.4 µM), hits mostly activators; hit rate 0.14% among 230,000; AID 1471; PC12 HTT-Q103 induced, cytoprotection, ATP luminescence, 40 h; further: nearly all actives have a fitted effect of over 45% in size
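Cells were plated at 1500 per well in phenol red-free DMEM with 5% equine and 5% calf serum. Tebufenozide (100 nM final) and compounds were added, then ATPlite reagent, and luminescence was read.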
ALDH1A1 inh = blocks purified human ALDH1A1 activity. P00352. hit rate 7.3% among 220,000. Potency, µM (highest dose often 75.3 µM), usual class: inhibitors. AID 1030. Purified ALDH1A1, NADH fluorescence, propionaldehyde substrate; active means well fitted inhibition curve with a large enough effect, not every such curve was filed as active; inconclusive means small, poorly fitted or top-dose-only effect, or another doubt; inactive means no such curve, though single readings can be large or run the other way
Target sequence (P00352 whole entry, looked up): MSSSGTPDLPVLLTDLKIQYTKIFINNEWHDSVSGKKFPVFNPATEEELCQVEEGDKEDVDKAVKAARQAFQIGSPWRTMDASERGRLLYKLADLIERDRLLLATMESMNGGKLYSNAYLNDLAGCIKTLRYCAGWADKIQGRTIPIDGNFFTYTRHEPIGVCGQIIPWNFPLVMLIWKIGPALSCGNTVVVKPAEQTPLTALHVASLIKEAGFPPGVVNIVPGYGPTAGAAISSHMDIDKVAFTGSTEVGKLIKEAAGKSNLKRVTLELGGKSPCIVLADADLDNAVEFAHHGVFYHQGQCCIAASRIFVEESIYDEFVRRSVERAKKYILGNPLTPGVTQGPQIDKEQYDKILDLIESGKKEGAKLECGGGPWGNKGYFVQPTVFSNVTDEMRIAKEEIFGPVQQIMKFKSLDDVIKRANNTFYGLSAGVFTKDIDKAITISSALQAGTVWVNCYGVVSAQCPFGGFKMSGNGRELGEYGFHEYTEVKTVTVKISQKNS
Hits are given with their value; - = inactive; ? = inconclusive; . = no result given; [ ] = another dose, or the depositor's remark. Unless noted, the call rests on the fitted dose curve; in most records, active means well fitted curve in the direction sought with a large enough effect; inconclusive means small, poorly fitted or top-dose-only effect, or another doubt; inactive means no such curve, though single readings can be large; an effect the other way counts as inactive or inconclusive.

SMILES	LMNA splice mod	HPGD inh	HTT aggregate	HTT ATP protect	ALDH1A1 inh
O=C(CCN1C(=O)S/C(=C\c2ccccc2)C1=O)Nc1ccc(S(=O)(=O)Nc2nccs2)cc1	-	-	-	-	?
CN(C)c1ccc(CNc2ncc(Br)cc2Br)cc1	-	-	-	-	3.2µM
COc1cc(/C=N\NC(=O)CNC(=O)C(c2ccccc2)c2ccccc2)ccc1O	.	.	-[9.22 µM]	-[10 µM]	.
COc1ccc(-c2cc(=O)c3c(O)c(OC)c(OC)c(OC)c3o2)cc1OC	?	-	.	.	20µM
Cc1cnc(C(=O)Nc2ccccc2F)cn1	-	-	-[9.22 µM]	-	-
O=C(CCCOc1ccc(Cl)cc1)N1CCOCC1	-	-	-	-	-
COc1ccc(OC)c(-n2cnc3cc(C(=O)NCCCN4CCOCC4)ccc32)c1	-	25µM	-	-	-
O=C1S/C(=C\c2ccc(Cl)cc2)C(=O)N1CCn1cnnn1	-	.	-	-	-
C[C@@](N)(Cc1ccc(O)c(O)c1)C(=O)O	?	?	.	-	-
O=C(c1sc2ccccc2c1Cl)N1CCN(c2ncccn2)CC1	?	-	-	.	12.6µM
CS(=O)(=O)c1ccc(C(=O)OCC(=O)NC(=O)C2CCCCC2)cc1[N+](=O)[O-]	?	.	?	-[10 µM]	-
Cc1nc2ccccc2n1CCc1nc2c3ccccc3nc(SCc3ccc(F)cc3)n2n1	-	.	.	.	.
COC(=O)[C@H]1O[C@@H](c2cc(OC)c(C)c(OC)c2OCc2ccccc2)[C@H](C)[C@@H]2O[C@]12C	.	-	.	-	-
O=[N+]([O-])c1ccc(C[n+]2ccc(Cc3ccccc3)cc2)cc1	.	.	-	-	25µM
Cc1nnc(Sc2cc(C(=O)NCc3ccco3)c3ccccc3n2)s1	?	2.2µM	?	-	?
CN1CCN(c2ncc3nc(-c4ccccc4)c(=O)n(Cc4ccc(F)cc4)c3n2)CC1	.	-	.	-	?
O=C(CSc1nnc(-c2cccnc2)n1Cc1ccco1)c1ccccc1	-	16µM	-	-	?
Cc1ccc(NC(=O)CSc2nnc(-c3ccncc3)n2C)cc1S(=O)(=O)N1CCOCC1	-	.	-	-	-
O=C(CCCC1=NS(=O)(=O)c2ccccc2N1)N1CCN(c2ccc(Cl)cc2)CC1	?	-	-	-	-
O=C(O)COc1ccc(C(=O)c2ccccc2)cc1	.	.	-	-	-
CCC1CCCCN1Cc1ccc(N)cc1 (configuration not stated)	.	.	-[9.22 µM]	-[10 µM]	-
O=Nc1ccc(NOC(=O)c2ccccc2Br)cc1	-	28µM	-	.	13µM
O=C(c1nc2ccccn2c1CNCCOc1cccnc1)N1CCOCC1	.	.	-[9.22 µM]	-[10 µM]	-
CCOC(=O)N1CCN(C(=O)CSc2ccccc2)CC1	-	10µM	-	-	?
CCOc1ccc(NC(=O)c2cc(S(=O)(=O)N3CCCCCC3)cn2C)cc1	-	.	.	.	.
SMILES	LMNA splice mod	HPGD inh	HTT aggregate	HTT ATP protect	ALDH1A1 inh
CC(=O)C1C(=O)C=C(c2cccs2)CC1c1ccccc1 (configuration not stated)	-[9.22 µM]	.	-	-	?
CCN(CC)C(=O)c1ccc2c(=O)n(CCOC)c(=S)[nH]c2c1	-	14µM	-	-	11µM
CCc1nnc(NC(=O)Cn2c(=O)oc3ccccc32)s1	-	-	-[9.22 µM]	-	-
CC(C)(C)NC(=O)CCCSc1nc2ccccc2s1	?	.	?	-	-
O=C1CCC2S/C(=C/Nc3ccc(C(F)(F)F)cc3)C(=O)N12 (configuration not stated)	-	.	-	-	13µM
CCc1cccc(Nc2cc(C)nc3nc(C)nn23)c1	-	-	35µM	-[10 µM]	-
COc1cc(OC)c(Nc2c3c(nc4nc(-c5cccs5)nn24)CCCC3)cc1Cl	-	.	.	.	.
COCCCNC(=O)c1ccccc1Oc1ccccc1	-	-	-	-	-
O=c1cc(CSc2nnc(COc3ccc(Cl)cc3)o2)c2ccccc2[nH]1	?	-	-	-	-
CCN(CC)c1ccc(/C=N/NC(=O)c2cccc(S(=O)(=O)Nc3ccccc3OC)c2)cc1	-	.	-	-[10 µM]	10µM
CCOc1ccc(OCCCN(C)C)cc1	-	-	-	-	14µM
NC(=O)c1ccc(N2CCN(c3ccc(O)cc3)CC2)c([N+](=O)[O-])c1	?	.	-	-[10 µM]	16µM
COc1ccc(CCNc2nc(C)nc3c2oc2ccccc23)cc1OC	?	-	?	-[10 µM]	-
CCN(CC)C(=O)Oc1ccc2ccccc2c1Br	.	.	-	-	-
COC(=O)CCCC(=O)N1CCCC(C(=O)c2ccc(OC)cc2C)C1 (configuration not stated)	.	.	-[9.22 µM]	-[10 µM]	2.51µM
O=C(CN1CCN(S(=O)(=O)c2ccc(F)cc2)CC1)c1ccc(O)c(O)c1	.	.	-	-	?
Cc1cccn2c(=O)cc(COc3cccc(NC(=O)Nc4cccc(Cl)c4)c3)nc12	-	.	.	.	.
CCOc1ccc2nc(NS(C)(=O)=O)sc2c1	-	28µM	-	-	?
C=CCOC(=O)N[C@H](/C(C(=O)OC)=C(\C)NCc1ccccc1)c1cccc(F)c1	.	-	.	.	-

Compound activity: PubChem BioAssay, National Center for Advancing Translational Sciences (NCATS)
